Assay results from the supplement of paper PMC7393113.
Structures can show the parent of a compound that is named as a salt. ± gives the standard deviation of the averaged measurements.

These compounds were tested on iBMDM (immortalised mouse bone-marrow-derived macrophages), LPS-stimulated (assay: mitochondrial superoxide (MitoSOX fluorescence) fold increase over unstimulated control; higher = more LPS-induced mitochondrial ROS (less inhibition)). Conditions: inhibitor concentration: 500 nM; LPS: 100 ng/ml; time after LPS: 1 h.
How it was run: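 Cells were immortalised mouse bone-marrow-derived macrophages, plated in triplicate and switched to phenol-red-free 1% FCS/DMEM for 20 h. Kinase inhibitors (500 nM, 30 min) preceded MitoSox loading (1 μM, 10 min) and LPS addition (100 ng/ml), with 510/580 nm fluorescence read every 60 min for 4 h. Mitochondrial superoxide is reported as averaged fold induction over untreated macrophages.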
`CCN1CCN(Cc2ccc(Nc3ncc(F)c(-c4cc(F)c5nc(C)n(C(C)C)c5c4)n3)nc2)CC1` showed a mitochondrial superoxide of 1.13 ± 0.056. For `Cc1ccc(S(=O)(=O)Nc2nc3ccccc3nc2Nc2ccc3nsnc3c2)cc1`, the mitochondrial superoxide was 1.4 ± 0.089. `Oc1ccc(Nc2nc(-c3ccc(Cl)cc3)cs2)cc1` showed a mitochondrial superoxide of 1.47 ± 0.039.

Same assay, conditions: inhibitor concentration: 500 nM; LPS: 100 ng/ml; time after LPS: 2 h
Work on `O=C(c1ccc(Nc2nccc(-c3cc4ccccc4s3)n2)cc1)N1CCC(N2CCCC2)CC1` [IKK-16 (IKK Inhibitor VII)] yielded a mitochondrial superoxide of 1.09 ± 0.087. `Cc1cc(Nc2cc(N3CCN(C)CC3)nc(Sc3ccc(NC(=O)C4CC4)cc3)n2)n[nH]1` [VX-680 (Tozasertib, MK-0457)] showed a mitochondrial superoxide of 1.64 ± 0.051. `CNC(=O)c1c(F)cccc1Nc1nc(Nc2cc3c(cc2OC)CCN3C(=O)CN(C)C)nc2[nH]ccc12` was tested, and the mitochondrial superoxide was 1.47 ± 0.031. In the case of `Nc1ccc(C(=O)Nc2cccc(-c3nc(N4CCOCC4)c4oc5ncccc5c4n3)c2)cn1`, the mitochondrial superoxide is reported as 1.23 ± 0.053. `COc1cc(Nc2ncc(F)c(Nc3ccc4c(n3)NC(=O)C(C)(C)O4)n2)cc(OC)c1OC` [R406 (free base)] showed a mitochondrial superoxide of 1.32 ± 0.041. Compound `CC(C)(C)c1cc(NC(=O)Nc2ccc(-c3cn4c(n3)sc3cc(OCCN5CCOCC5)ccc34)cc2)no1` [Quizartinib (AC220)] has a mitochondrial superoxide of 1.19 ± 0.047. For `CCc1nc(-c2cccc(C)c2)c(-c2ccnc(NC(=O)c3ccccc3)c2)s1`, the mitochondrial superoxide was 1.17 ± 0.022. `CN1CC[C@H](c2c(O)cc(O)c3c(=O)cc(-c4ccccc4Cl)oc23)[C@H](O)C1` [Flavopiridol HCl] gave a mitochondrial superoxide of 1.48 ± 0.088. `CC(C)CCN1c2nc(Nc3cc(F)c(O)c(F)c3)ncc2N(C)C(=O)C1C` (stereo not drawn) was tested, and the mitochondrial superoxide was 1.21 ± 0.047. With `COC(=O)Nc1ccc(-c2nc(N3CCOCC3)c3cnn(C4CCN(C(=O)OC)CC4)c3n2)cc1` the mitochondrial superoxide was 1.13 ± 0.02.
